This is an account of results in the supplement of paper PMC10498489.

Screen size: about 2,300 compounds; about 330 (14%) showed activity. The list is a sample of the results. Values without a mark were called inactive.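 The calls were made as follows: active = median modified Z-score above 1.96; inactive = 1.96 or below.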

The subject of the test is HepG2 Srxn1-GFP reporter cells (+30 nM CDDO-Me). Nature of the test: Srxn1-GFP intensity median modified Z-score relative to plate median; higher = stronger NRF2 / oxidative stress reporter activation, active = hit call of the paper. The following applies: 10 µM; exposure time: 24h. In a few lines: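 Each value is the replicate median of a per-plate modified Z-score for GFP intensity in HepG2 Srxn1-GFP BAC reporter cells. The cells (20,000 per well, 96-well plates, three replicate plates) received compound at 10 μM together with an NRF2 activator at 30 nM for 24 h, in ≤0.1% DMSO. Cytoplasmic GFP was quantified per cell from confocal images of formaldehyde-fixed, Hoechst-stained cells, leaving out images with fewer than 100 cells, and scaling used 1.4826 × median absolute deviation.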
Regarding `C=CC(C)(O)CCC=C(C)CCC=C(C)C` (stereo not drawn) [euspeclibcmpd2017], the “Srxn1-GFP intensity median modified Z-score” value was -0.108.

In the case of `Cc1cc(=O)oc2cc(O)c(O)cc12` [euspeclibcmpd1370], the “Srxn1-GFP intensity median modified Z-score” value was -0.517.

As to `CC(C)NCC(O)COc1ccc(CC(N)=O)cc1` (stereo not drawn) [euspeclibcmpd387], the “Srxn1-GFP intensity median modified Z-score” value is -0.166.

`O=C(Nc1ccccc1Cl)C1=NN(C2CCS(=O)(=O)C2)C(=O)CC1` (stereo not drawn): the “Srxn1-GFP intensity median modified Z-score” value is 1.26.

As to `CCn1cc(C(=O)O)c(=O)c2cc(F)c(N3CCN(C(=O)CCSC)CC3)cc21`, the “Srxn1-GFP intensity median modified Z-score” value is 0.401.

As to `Cc1cc2nc3ccc(N(C)C)cc3[s+]c2cc1N` [euspeclibcmpd1030], the “Srxn1-GFP intensity median modified Z-score” value is 9 (active).

With `COc1cc2c(cc1OC)C1(O)C(=O)c3ccc(O)c(C(=O)O)c3OC1CO2` (stereo not drawn) [euspeclibcmpd1511], the “Srxn1-GFP intensity median modified Z-score” value was -0.131.

Regarding `OC[C@H]1O[C@@](CO)(O[C@@H]2O[C@H](CO)[C@@H](O)[C@H](O)[C@H]2O)[C@@H](O[C@@H]2O[C@H](CO)[C@@H](O)[C@H](O)[C@H]2O)[C@@H]1O` [euspeclibcmpd1323], the “Srxn1-GFP intensity median modified Z-score” value was 0.146.

Turning to `CCCC(C(N)=O)c1ccccc1` (stereo not drawn), the “Srxn1-GFP intensity median modified Z-score” value is 1.53.

Turning to `Cc1ccc(-c2cc(C(F)(F)F)nn2-c2ccc(S(N)(=O)=O)cc2)cc1` [euspeclibcmpd595], the “Srxn1-GFP intensity median modified Z-score” value is 2.01 (active).

For the compound `CC(OC(=O)c1cc(Cl)ccc1O)C(=O)Nc1ccc([N+](=O)[O-])cc1Cl` (stereo not drawn), the “Srxn1-GFP intensity median modified Z-score” value was 1.24.

As to `Cc1cc(=N)c2ccccc2n1CCCCCCCCCCn1c(C)cc(=N)c2ccccc21` [euspeclibcmpd1012], the “Srxn1-GFP intensity median modified Z-score” value was 10 (active).

For the compound `OC[C@H]1O[C@@H](Oc2ccc(Cl)cc2)[C@H](O)[C@@H](O)[C@H]1O`, the “Srxn1-GFP intensity median modified Z-score” value was 1.18.

As to `Cc1noc(C)c1S(=O)(=O)N1CCN(C(=O)C2=COCCO2)CC1`, the “Srxn1-GFP intensity median modified Z-score” value is 1.2.

In the case of `CC(C)=CCOc1ccc2c(=O)c(-c3ccccc3)coc2c1`, the “Srxn1-GFP intensity median modified Z-score” value is 0.352.

As to `O=C(O)C1CC(=O)C(O)C(O)C1` (stereo not drawn) [euspeclibcmpd2407], the “Srxn1-GFP intensity median modified Z-score” value was -0.321.

Take `S=c1[nH]cnc2[nH]cnc12` [euspeclibcmpd183]: the “Srxn1-GFP intensity median modified Z-score” value is 59.5 (active).

As for `Cc1nc2ccccc2n1Cc1ccc(Cl)cc1` [euspeclibcmpd2199], the “Srxn1-GFP intensity median modified Z-score” value was 5.5 (active).

In the case of `COC1=CC(/C=C/c2ccccc2)OC(=O)C1` (stereo not drawn) [euspeclibcmpd1481], the “Srxn1-GFP intensity median modified Z-score” value is -0.206.

For `Cc1cc[nH]c(=NS(=O)(=O)c2ccc(N)cc2)n1` [euspeclibcmpd275], the “Srxn1-GFP intensity median modified Z-score” value is -0.506.

Consider `COc1ccc(C(=O)CC(=O)O)c2c1C=CC(C)(C)O2` [euspeclibcmpd1976], for which the “Srxn1-GFP intensity median modified Z-score” value was -0.441.

With `CN1CC(=O)N2C(Cc3c([nH]c4ccccc34)[C@H]2c2ccc3c(c2)OCO3)C1=O` (stereo partly drawn) [euspeclibcmpd833], the “Srxn1-GFP intensity median modified Z-score” value was -0.451.

In the case of `CC(=O)c1ccc(O[C@@H]2O[C@H](CO)[C@H](O)[C@H](O)[C@H]2O)cc1`, the “Srxn1-GFP intensity median modified Z-score” value is 1.43.

As to `CCCCC(=O)N(Cc1ccc(-c2ccccc2-c2nn[nH]n2)cc1)C(C(=O)O)C(C)C` (stereo not drawn) [euspeclibcmpd719], the “Srxn1-GFP intensity median modified Z-score” value was -1.02.

As for `CON(C)C(=O)c1cc(-c2ccccc2)nc2ccccc12`, the “Srxn1-GFP intensity median modified Z-score” value is 1.63.

As to `O=C(CCBr)N1CCN(C(=O)CCBr)CC1` [euspeclibcmpd576], the “Srxn1-GFP intensity median modified Z-score” value was 2.59 (active).

For the compound `CC12CCC(=O)CC1=CCC1C2[C@@H](O)CC2(C)C1CC[C@]2(O)C(=O)COP(=O)(O)O` (stereo partly drawn) [euspeclibcmpd153], the “Srxn1-GFP intensity median modified Z-score” value was -0.722.

On to `COc1cc(-c2coc3cc(O)c(OC)c(O)c3c2=O)cc(O)c1OC` [euspeclibcmpd1394], for which the “Srxn1-GFP intensity median modified Z-score” value is 1.24.

As to `O=c1cc(-c2cc(O)c(O)c(O)c2)oc2cc(O)cc(O)c12` [euspeclibcmpd1548], the “Srxn1-GFP intensity median modified Z-score” value is -0.459.

For the compound `Cc1cccc(Nc2ccccc2C(=O)O)c1C` [euspeclibcmpd373], the “Srxn1-GFP intensity median modified Z-score” value was 2.69 (active).

For `CC1(C(=O)O)CCC2(C)CCC3(C)C(=C2C1)CC(=O)C1C2(C)CCC(O)C(C)(C)C2CCC13C` (stereo not drawn) [euspeclibcmpd1963], the “Srxn1-GFP intensity median modified Z-score” value was -0.0731.

As to `CC(=O)Oc1cccc(C(=O)O)c1OC(C)=O` [euspeclibcmpd1107], the “Srxn1-GFP intensity median modified Z-score” value is 0.

Regarding `CCCc1nc(C)c2c(=O)[nH]c(-c3cc(S(=O)(=O)N4CCN(CC)CC4)ccc3OCC)nn12` [euspeclibcmpd760], the “Srxn1-GFP intensity median modified Z-score” value is -0.393.

With `CC1(C)O[C@@H]2CC3C4CC=C5CC(=O)C=C[C@]5(C)[C@@]4(F)[C@@H](O)C[C@]3(C)[C@]2(C(=O)CO)O1` (stereo partly drawn) [euspeclibcmpd303], the “Srxn1-GFP intensity median modified Z-score” value is -0.909.

In the case of `N=c1[nH]nc(-c2cccc(Cl)c2Cl)c(=N)[nH]1` [euspeclibcmpd829], the “Srxn1-GFP intensity median modified Z-score” value is -0.0242.

On to `COc1ccc(CCN2CCC(N=c3[nH]c4ccccc4n3Cc3ccc(F)cc3)CC2)cc1` [euspeclibcmpd1296], for which the “Srxn1-GFP intensity median modified Z-score” value was -0.744.

Take `CC(C)c1c(O)c(-c2cc3c(c(C(C)C)c2O)CCC2C(C)(C)CCC[C@]32C)cc2c1CCC1C(C)(C)CCC[C@]21C` (stereo partly drawn) [euspeclibcmpd1653]: the “Srxn1-GFP intensity median modified Z-score” value is -0.248.

For the compound `COC(=O)C1=C(C)N=C(C)C(C(=O)OCCN2CCN(C(c3ccccc3)c3ccccc3)CC2)C1c1cccc([N+](=O)[O-])c1` (stereo not drawn) [euspeclibcmpd869], the “Srxn1-GFP intensity median modified Z-score” value was 5.13 (active).

`NCCSSCCN` [euspeclibcmpd2395]: the “Srxn1-GFP intensity median modified Z-score” value was -0.505.

For `Cc1cccc(Nc2ccccc2C(=O)O)c1C`, the “Srxn1-GFP intensity median modified Z-score” value was 0.337.

On to `Cc1nc2ccccn2c(=O)c1CCN1CCC(C(=O)c2ccc(F)cc2)CC1` [euspeclibcmpd878], for which the “Srxn1-GFP intensity median modified Z-score” value was -0.586.

As for `O=c1n(CCCN2CCN(c3cccc(Cl)c3)CC2)nc2ccccn12` [euspeclibcmpd533], the “Srxn1-GFP intensity median modified Z-score” value was 0.

As to `CCCCC(CC)CN=C(N)N=C(N)NCCCCCCN=C(N)N=C(N)NCC(CC)CCCC` (stereo not drawn) [euspeclibcmpd2037], the “Srxn1-GFP intensity median modified Z-score” value was 0.191.
